From PubChem BioAssay
Activity calls are given as the source filed them. Unless noted, no rule for the calls is given here.

Tests used:
[1] = compounds binding Alexa647 anti-His antibody – biochemical, small-molecule microarray, 635 nm fluorescence, artefact control for SMM control protein annotation, primary screen (AID 1128); details: higher = more signal;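 also: score merges feature fluorescence with signal-to-noise for each printed compound spot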
[2] = test system: Human papillomavirus type 1a E7 protein (residues 1-88); assay: HPV1a E7 small-molecule binders, primary screen, biochemical, small-molecule microarray, residues 1-88, 635 nm (AID 1129); details: small-molecule microarray binding, fluorescence 635 nm; higher = more signal
[3] = target: Focal adhesion kinase 1 (Homo sapiens) (UniProt Q05397); assay: PTK2 protein binding on printed compound slides – biochemical, small-molecule microarray, 635/667 nm fluorescence, BSA, DTT, primary screen (AID 1130); details: 635 nm fluorescence, higher = more signal;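 also: composite of spot emission at 667 nm and signal to noise over triplicate slides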
Focal adhesion kinase 1 (Homo sapiens), sequence (Q05397 whole entry, looked up): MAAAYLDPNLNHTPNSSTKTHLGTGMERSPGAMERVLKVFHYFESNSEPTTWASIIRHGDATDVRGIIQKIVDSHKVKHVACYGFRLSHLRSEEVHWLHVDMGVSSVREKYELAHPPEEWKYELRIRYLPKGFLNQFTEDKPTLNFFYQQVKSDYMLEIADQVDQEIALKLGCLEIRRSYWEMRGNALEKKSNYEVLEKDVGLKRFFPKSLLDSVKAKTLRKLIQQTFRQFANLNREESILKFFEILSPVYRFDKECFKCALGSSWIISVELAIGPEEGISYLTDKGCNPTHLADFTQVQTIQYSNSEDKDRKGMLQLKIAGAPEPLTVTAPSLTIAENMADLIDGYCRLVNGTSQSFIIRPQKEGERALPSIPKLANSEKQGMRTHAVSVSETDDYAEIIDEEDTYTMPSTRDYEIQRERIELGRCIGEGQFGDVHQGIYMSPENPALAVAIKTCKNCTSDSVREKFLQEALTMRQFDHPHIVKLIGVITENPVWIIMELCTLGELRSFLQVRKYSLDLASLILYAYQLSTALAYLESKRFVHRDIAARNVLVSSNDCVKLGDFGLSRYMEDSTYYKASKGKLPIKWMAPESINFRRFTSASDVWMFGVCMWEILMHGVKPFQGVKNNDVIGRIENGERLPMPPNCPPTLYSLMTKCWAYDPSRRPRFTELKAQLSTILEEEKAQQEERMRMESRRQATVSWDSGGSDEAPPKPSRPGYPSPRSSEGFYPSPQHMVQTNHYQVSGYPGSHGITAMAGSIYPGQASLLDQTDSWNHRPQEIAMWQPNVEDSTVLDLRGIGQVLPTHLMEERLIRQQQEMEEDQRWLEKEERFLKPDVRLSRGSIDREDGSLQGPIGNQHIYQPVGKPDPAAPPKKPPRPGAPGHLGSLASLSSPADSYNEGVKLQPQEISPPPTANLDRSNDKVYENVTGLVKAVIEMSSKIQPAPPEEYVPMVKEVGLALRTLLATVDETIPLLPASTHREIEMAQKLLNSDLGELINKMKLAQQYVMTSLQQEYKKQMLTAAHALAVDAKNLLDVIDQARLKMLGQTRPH

[4] = test system: Fibrinogen (Alexa647-labelled); assay: Alexa647-fibrinogen binding to printed small molecules – biochemical, small-molecule microarray, 635/667 nm fluorescence, artefact control for SMM control-protein annotation, profiling panel (AID 1131); details: fibrinogen-A647 binding fluorescence, higher = more signal;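 also: z-score merges 667 nm fluorescence with per-spot signal-to-noise over triplicate slides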
[5] = target: Follistatin (Homo sapiens) (UniProt P19883); assay: FST protein binding to printed compounds – biochemical, small-molecule microarray, 635/667 nm fluorescence, primary screen (AID 1132); details: 635 nm fluorescence, higher = more signal
Follistatin (Homo sapiens), sequence (P19883 whole entry, looked up): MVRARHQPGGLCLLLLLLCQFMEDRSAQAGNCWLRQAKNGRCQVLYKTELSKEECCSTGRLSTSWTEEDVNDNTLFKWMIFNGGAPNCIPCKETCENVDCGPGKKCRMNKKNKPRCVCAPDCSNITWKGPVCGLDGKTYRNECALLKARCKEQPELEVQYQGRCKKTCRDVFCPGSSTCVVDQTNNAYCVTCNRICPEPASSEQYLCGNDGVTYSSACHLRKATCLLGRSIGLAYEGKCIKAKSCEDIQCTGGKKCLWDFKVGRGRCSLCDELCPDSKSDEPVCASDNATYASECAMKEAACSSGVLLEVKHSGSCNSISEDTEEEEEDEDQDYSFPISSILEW

[6] = target: Fibroblast growth factor 2 (Homo sapiens) (UniProt P09038); assay: basic fibroblast growth factor binding to printed compounds – biochemical, small-molecule microarray, 635/667 nm fluorescence, primary screen (AID 1133); details: FGF2, fluorescence 635/667, higher = more signal
Fibroblast growth factor 2 (Homo sapiens), sequence (P09038 whole entry, looked up): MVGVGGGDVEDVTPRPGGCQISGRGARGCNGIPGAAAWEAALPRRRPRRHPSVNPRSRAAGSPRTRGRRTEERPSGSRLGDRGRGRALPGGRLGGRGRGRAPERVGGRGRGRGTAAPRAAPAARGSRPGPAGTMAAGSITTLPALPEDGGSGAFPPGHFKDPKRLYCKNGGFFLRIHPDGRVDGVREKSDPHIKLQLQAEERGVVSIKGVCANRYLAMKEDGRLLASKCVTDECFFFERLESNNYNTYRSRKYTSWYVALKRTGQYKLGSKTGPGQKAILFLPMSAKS

[7] = JC-1 mitochondrial potential readout, lung cancer cells – cell-based, A549, JC-1 fluorescence, basal, 24 h, 100 nL, profiling panel (AID 1138); details: higher = more signal;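 also: A549 lung adenocarcinoma cells under basal conditions with no added stimulus; test concentration not given here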
[8] = test system: Lefty1; assay: Lefty1 protein binding to printed compounds – biochemical, small-molecule microarray, 635/667 nm fluorescence, primary screen (AID 1139); details: fluorescence 635/667, higher = more signal
[9] = test system: wheat germ agglutinin (Triticum aestivum), Alexa647-labelled; assay: Alexa647-WGA lectin binding to printed small molecules – biochemical, small-molecule microarray, 635/667 nm fluorescence, artefact control for SMM control-protein annotation, profiling panel (AID 1140); details: WGA-A647 binding, 635 nm fluorescence, higher = more signal;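 also: score merges 667 nm feature emission with signal to noise over triplicate slides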
[10] = target: Luciferin 4-monooxygenase (Photinus pyralis) (UniProt P08659); assay: inhibition of purified Photinus pyralis luciferase – biochemical, luminescence, purified enzyme, 2006 set, primary screen (AID 1141); details: purified firefly luciferase, SteadyGlo luminescence, 30 min; higher = more signal, called active from +8 up or from −8 down;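 also: cell-free assay with purified firefly luciferase at 100 ng per well in PBS; test concentration not given here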
Luciferin 4-monooxygenase (Photinus pyralis), sequence (P08659 whole entry, looked up): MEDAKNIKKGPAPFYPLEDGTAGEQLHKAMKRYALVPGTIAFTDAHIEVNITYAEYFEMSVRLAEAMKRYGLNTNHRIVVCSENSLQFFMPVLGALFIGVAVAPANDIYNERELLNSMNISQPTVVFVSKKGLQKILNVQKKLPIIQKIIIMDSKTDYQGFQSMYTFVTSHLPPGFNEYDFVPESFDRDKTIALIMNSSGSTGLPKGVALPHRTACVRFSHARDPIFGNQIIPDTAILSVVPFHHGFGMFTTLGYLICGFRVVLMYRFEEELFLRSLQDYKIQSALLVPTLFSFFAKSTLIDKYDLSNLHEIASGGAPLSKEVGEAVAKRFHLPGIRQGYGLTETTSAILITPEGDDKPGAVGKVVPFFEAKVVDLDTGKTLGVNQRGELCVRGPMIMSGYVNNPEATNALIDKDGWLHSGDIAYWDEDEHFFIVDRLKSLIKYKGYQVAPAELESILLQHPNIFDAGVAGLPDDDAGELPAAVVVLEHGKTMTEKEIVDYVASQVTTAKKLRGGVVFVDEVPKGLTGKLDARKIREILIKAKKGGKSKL

[11] = test system: Wnt5a (protein binding on small-molecule microarray); assay: small molecules binding Wnt5a protein – biophysical, small-molecule microarray, 635/667 nm fluorescence, primary screen (AID 1142); details: 635 nm fluorescence, higher = more signal;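 also: fluorescence read at 667 nm with signal to noise per printed feature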
[12] = ATP-based viability of Huh7 replicon cells – cell-based, CellTiter-Glo luminescence, basal, 48 h, cytotoxicity control for HCV replication inhibitor project, primary screen (AID 1143); details: higher = more signal, called active from +8 up or from −8 down;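 also: Huh7 hepatoma cells carrying a hepatitis C replication reporter with no stimulus; test concentration not given here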
[13] = Pseudomonas biofilm growth suppression – PAO1 strain, BacTiter-Glo luminescence, LB-PBS, primary screen (AID 1144); details: P. aeruginosa PAO1 biofilm, 12 h, higher = more signal
[14] = basal CRE-LacZ reporter activity in PC12 – cell-based, unstimulated, primary screen (AID 1145); details: no forskolin, luminescence, 4.5 h, higher = more signal, called active from +8 up or from −8 down
[15] = forskolin-driven CRE-LacZ activity in PC12 – cell-based, CRE-LacZ reporter, forskolin-stimulated, primary screen (AID 1146); details: luminescence, 4.5 h, higher = more signal, called active from +8 up or from −8 down;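 also: PC12 cells with 6xCRE LacZ reporter stimulated by forskolin 10 µM; beta-galactosidase reporter signal reflecting CREB driven transcription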
[16] = target: Streptavidin (Streptomyces avidinii) (UniProt P22629); assay: compounds binding control protein streptavidin – biophysical, small-molecule microarray, 635/667 nm fluorescence, artefact control for SMM compound annotation, primary screen (AID 1147); details: higher = more signal;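 also: signal reflects streptavidin binding to arrayed compounds as a control protein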
Streptavidin (Streptomyces avidinii), sequence (P22629 whole entry, looked up): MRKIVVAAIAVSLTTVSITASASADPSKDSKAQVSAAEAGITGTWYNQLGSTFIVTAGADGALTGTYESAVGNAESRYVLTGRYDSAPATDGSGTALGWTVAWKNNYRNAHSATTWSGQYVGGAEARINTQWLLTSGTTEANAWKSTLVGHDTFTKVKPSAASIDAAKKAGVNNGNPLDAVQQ

[17] = probe aInhba binding on compound microarray – biochemical, small-molecule microarray, 635/667 nm fluorescence, primary screen (AID 1148); details: higher = more signal;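 also: score merges 667nm spot fluorescence with signal-to-noise for antibody binding to printed compounds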
[18] = target: Torsin-1A (Homo sapiens) (UniProt O14656); assay: TOR1A wild-type binding on microarray – cell lysate, small-molecule microarray, lysate, 635/667 nm, primary screen (AID 1149); details: COS7 hTOR1A-WT lysate, 635 nm fluorescence, higher = more signal
Torsin-1A (Homo sapiens), sequence (O14656 whole entry, looked up): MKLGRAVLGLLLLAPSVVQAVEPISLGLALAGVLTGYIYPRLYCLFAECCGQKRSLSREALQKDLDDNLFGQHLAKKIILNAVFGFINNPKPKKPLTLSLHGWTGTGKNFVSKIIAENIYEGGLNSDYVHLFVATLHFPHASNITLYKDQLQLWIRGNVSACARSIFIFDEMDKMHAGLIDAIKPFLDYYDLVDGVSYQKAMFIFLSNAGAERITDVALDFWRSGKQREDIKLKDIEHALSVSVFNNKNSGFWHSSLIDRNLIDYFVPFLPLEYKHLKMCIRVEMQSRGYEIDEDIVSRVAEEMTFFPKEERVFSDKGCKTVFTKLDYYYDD

[19] = target: Torsin-1A (Homo sapiens) (UniProt O14656); assay: torsin A mutant lysate binding on microarrays – cell lysate, small-molecule microarray, COS7 lysate, 635/667 nm fluorescence, primary screen (AID 1150); details: COS7 hTOR1A mutant lysate, 635 nm fluorescence, higher = more signal;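 also: score pools 667 nm emission and signal to noise measuring lysate protein binding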
[20] = test system: Sonic hedgehog protein (Shh); assay: Sonic hedgehog microarray binding compounds – biochemical, small-molecule microarray, 635/667 nm fluorescence, primary screen (AID 1151); details: 635 nm fluorescence, higher = more signal;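 also: Shh protein binding to compounds spotted on small-molecule microarray slides; score combines spot fluorescence intensity with signal-to-noise across triplicate slides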

Row | Compound | composite z-score [1] | composite z-score [2] | composite z-score [3] | composite z-score [4] | composite z-score [5] | composite z-score [6] | z-score [7] | composite z-score [8] | composite z-score [9] | z-score [10] | composite z-score [11] | z-score [12] | z-score [13] | z-score [14] | z-score [15] | composite z-score [16] | composite z-score [17] | composite z-score [18] | composite z-score [19] | composite z-score [20]
1 | COCCOC(=O)N1C(=O)[C@@]2(c3ccccc31)[C@H](c1ccc(OCCO)cc1)N1[C@H](c3ccccc3)[C@H](c3ccccc3)OC(=O)[C@H]1[C@@H]2C(=O)NC[C@H](O)c1ccccc1 | 1.95 | 1.23 | 0.327 | 0.937 | 1.32 | 1.03 | 0.414 | 0.714 | 1.05 | -0.652 (inactive) | 0.385 | -1.49 (inactive) | 0.109 (inactive) | 0.891 (inactive) | 10.1 (active) | 0.258 | 0.268 | 1.19 | 0.662 | 2.04
2 | CCCc1cc2c(n1Cc1ccc(OC)cc1)C(C)C1CN(C(=O)c3ccccc3)C(C)(C(=O)OC)C21 (stereo not given) | 2.74 | 1.24 | 1.56 | 1.01 | 0.0092 | -1.19 | 0.788 | -0.515 | 1.47 | 0.062 (inactive) | 0.562 | -3.08 (inactive) | 0.393 (inactive) | 0.207 (inactive) | 1.52 (inactive) | 1.95 | 0.297 | 0.0326 | 0.773 | 0.0704
3 | [N-]=[N+]=NCc1ccccc1[C@H]1OC(c2ccc(OCCCO)cc2)=N[C@@]1(Cc1ccccc1N=[N+]=[N-])C(=O)NCCN1CCOCC1 | 2.01 | 1.27 | 0.387 | 0.981 | 1.27 | 0.939 | 1.57 | 0.631 | 1.2 | -2.69 (inactive) | 0.853 | -2.28 (inactive) | 0.28 (inactive) | 0.162 (inactive) | -0.542 (inactive) | 1.37 | 0.0657 | -0.161 | 1.04 | 0.271
4 | COC(=O)[C@@]1(Cc2ccc(F)cc2)[C@@H]2[C@@H](CC(=O)[C@H]2CC(=O)C(=O)N2CCCC2)CN1C(=O)c1ccccc1 | 0.266 | 1.24 | 1.51 | 0.931 | 0.95 | 0.455 | 0.694 | -1.01 | 0.772 | 2.19 (inactive) | 0.603 | -2.93 (inactive) | 0.925 (inactive) | 0.766 (inactive) | 0.526 (inactive) | 1.48 | 1.4 | 0.0262 | 0.666 | -0.695
5 | O=C1OCCC=C[C@H]2OC34C=CCN(Cn5nnc6ccccc65)C(=O)[C@H]3N(CCCCCO)C(=O)[C@@H]4C12 (stereo not given in full) | 2.73 | -0.476 | 0.0209 | -2.02 | -0.862 | -0.346 | 0.427 | -0.559 | -0.807 | -0.245 (inactive) | -0.355 | 0.399 (inactive) | -1.04 (inactive) | 0.0564 (inactive) | 0.804 (inactive) | -0.686 | -0.0762 | 0.97 | 1.15 | 0.0364
6 | COc1cc2c(cc1OC)CN(C(=O)[C@@H]1[C@H]3C(=O)O[C@H](c4ccccc4)[C@H](c4ccccc4)N3[C@H](c3ccc(O)cc3)[C@@]13C(=O)Nc1ccc(C#CCNC(N)=O)cc13)CC2 | 0.474 | 0.69 | 0.484 | 0.43 | 1.29 | 0.302 | -0.876 | 0.837 | 0.607 | 0.696 (inactive) | 0.147 | 0.311 (inactive) | 0.347 (inactive) | 0.182 (inactive) | 0.445 (inactive) | 0.239 | -0.101 | -0.0899 | -0.0351 | 0.946
7 | CCC[C@@H]1C[C@@]1(CCC)[C@@H](NC(=O)c1cccs1)c1ccc(Cl)cc1 | -0.449 | -0.375 | -0.352 | 0.7 | -1.42 | -0.639 | -0.101 | -1.69 | 0.152 | -2.2 (inactive) | -0.551 | -2.21 (inactive) | 0.803 (inactive) | 1.15 (inactive) | -0.127 (inactive) | -0.7 | -0.211 | -0.312 | -0.412 | -0.949
8 | CC1CC/C=C\[C@H]2OC34C=CCN(Cc5ccccc5)C(=O)[C@H]3N(CCO)C(=O)[C@@H]4C2C(=O)O1 (stereo not given in full) | 0.364 | 0.324 | -0.106 | -0.785 | -0.418 | -0.43 | -0.322 | -0.592 | -0.162 | -0.573 (inactive) | 0.478 | -0.273 (inactive) | 0.836 (inactive) | -0.0778 (inactive) | 0.151 (inactive) | -0.492 | -0.176 | 2.37 | 2.58 | -0.218
9 | Cc1ccc(S[C@]2(C(=O)NCc3ccccc3)CC(=O)N(C3Cc4ccccc4C3)[C@@H]2c2ccc(CO)cc2I)cc1 | -1.12 | -0.621 | -0.17 | -0.151 | -0.328 | -0.244 | 1.24 | -0.582 | 0.146 | -1.26 (inactive) | -0.265 | -2.56 (inactive) | -0.394 (inactive) | -0.179 (inactive) | -0.17 (inactive) | -0.299 | -0.157 | -0.265 | -1.03 | -0.0358
